# Measurements taken from PubChem BioAssay AID1210 (NMMLSC, 2008).
# Active and inactive are the calls of the source.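 Rule for the calls: active = blocks over 70% of labeled estradiol binding at 10 µM, or over a set limit at 100 nM; inactive = the rest.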
# Target: Estrogen receptor beta (Homo sapiens) (UniProt Q92731)
# Assay: displacement of fluorescent estrogen from ERbeta – cell-based, Cos7 ERbeta-GFP, flow cytometry, primary screen (AID 1210);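 note: 0% = DMSO vehicle wells and 100% = complete loss of labeled estradiol signal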
# Settings: fluorescent estrogen binding, at 10 µM, stronger effect = higher value
# Chain of Estrogen receptor beta (Homo sapiens) (Q92731 whole entry, looked up): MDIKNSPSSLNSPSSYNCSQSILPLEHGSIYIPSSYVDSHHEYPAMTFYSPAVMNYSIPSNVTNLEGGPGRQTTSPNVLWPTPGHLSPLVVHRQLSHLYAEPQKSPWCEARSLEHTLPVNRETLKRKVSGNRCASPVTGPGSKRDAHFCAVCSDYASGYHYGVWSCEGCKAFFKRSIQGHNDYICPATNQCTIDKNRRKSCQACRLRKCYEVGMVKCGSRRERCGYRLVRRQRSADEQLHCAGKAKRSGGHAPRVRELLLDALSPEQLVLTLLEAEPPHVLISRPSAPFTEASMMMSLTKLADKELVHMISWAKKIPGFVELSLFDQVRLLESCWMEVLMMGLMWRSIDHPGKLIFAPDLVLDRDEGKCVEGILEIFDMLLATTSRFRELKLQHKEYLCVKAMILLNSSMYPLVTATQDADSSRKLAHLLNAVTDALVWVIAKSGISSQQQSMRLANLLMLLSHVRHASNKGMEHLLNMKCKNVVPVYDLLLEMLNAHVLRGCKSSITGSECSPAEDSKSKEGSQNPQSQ
row,SMILES,inhibition
1,CC(C)C1CC(CCNCc2ccc3c(c2)OCO3)(c2ccccc2)CCO1 (configuration not stated),45% (inactive)
2,N#Cc1c(NCCN)nc(NCc2ccccc2)c2c1CCN(Cc1ccccc1)C2,42% (inactive)
3,COc1ccccc1-c1nnc2sc(-c3cnccn3)nn12,40% (inactive)
4,CC1(C)C=C(c2ccc(O)cc2)CC(C)(C)N1,43% (inactive)
5,CSC(=O)CNC1(Cc2ccc(O)cc2)CCCCC1,87% (active)
6,COc1ccccc1NC(=O)c1ccccc1NC(=O)c1cc(Cl)ccc1NC(=O)c1ccco1,77% (active)
7,O=c1oc2c(CN3CCCC3)c(O)ccc2c2c1CCC2,22% (inactive)
8,CC(C)CN(Cc1c(O)ccc2c3c(c(=O)oc12)CCC3)CC(C)C,17% (inactive)
9,COc1ccc2[nH]c3c(c2c1)CCNC3C1CC=C(C)CC1 (configuration not stated),22% (inactive)
10,CCCCOC(=O)c1c(C)oc2ccc(NS(=O)(=O)c3ccc4c5c(cccc35)C(=O)N4)cc12,43% (inactive)
11,CCO/C([O-])=N/c1c[n+](N2CCOCC2)no1,21% (inactive)
12,COc1ccc(NS(=O)(=O)c2ccc3c(c2)[C@H]2C=CC[C@H]2[C@@H](c2ccc(F)cc2)N3)cc1,20% (inactive)
13,CC1Cc2ccccc2N1C(=O)CSc1nnc(-c2ccc(S(=O)(=O)N3CCCC3)cc2)o1 (configuration not stated),54% (inactive)
14,O=C(NCc1ccco1)c1cc2ccc(O)cc2oc1=O,44% (inactive)
15,Cc1cc(O)ccc1C1(c2ccc(O)cc2C)OC(=O)c2ccccc21,36% (inactive)
16,Nc1nc2c(s1)CCc1c-2cnn1-c1ccccc1,50% (inactive)
17,Cc1ccc(C)c(/C(O)=C2/C(=O)C(=O)N(CCN3CCOCC3)C2c2ccco2)c1 (configuration not stated),23% (inactive)
18,O=C(O)c1ccc2c(c1)-c1nc3ccccc3n1C2=O,0% (inactive)
19,Cn1c(SCC(=O)N2c3ccccc3CCc3ccccc32)nnc1-c1cc2ccccc2cc1O,19% (inactive)
20,CCc1cc2c3c(c(=O)oc2cc1OCC(=O)OC)CCCC3,15% (inactive)

row,SMILES,inhibition
1,CCc1ccc(-c2nn(-c3ccccc3)cc2CSC(=N)N)cc1,76% (active)
2,Cc1ccc2c(c1)C1C=CCC1C(C(=O)O)N2 (configuration not stated),0% (inactive)
3,COc1ccc(-n2c(SCC(=O)Nc3nccs3)nc3sc4c(c3c2=O)CCN(C)C4)cc1,41% (inactive)
4,Cn1c(SCc2cc(=O)n3cc(Br)ccc3n2)nnc1C1COc2ccccc2O1 (configuration not stated),16% (inactive)
5,COc1ccc(C)cc1-n1nnnc1SCC(=O)NC(=O)NCc1ccco1,61% (inactive)
6,O=c1c(C(c2ccc(O)cc2)c2c(O)nc3n(c2=O)CCS3)c(O)nc2n1CCS2,3% (inactive)
7,C/C(N)=C(/C#N)C(=O)CSc1nnc(-c2ccc(OC(F)F)cc2)o1,37% (inactive)
8,CC1(C)OC(C)(C)/C(=C/Nc2ccc(O)cc2)C1=O,58% (inactive)
9,O=C(O)C1Nc2c(C(=O)N3CCOCC3)cccc2C2C=CCC12 (configuration not stated),45% (inactive)
10,CCOC(=O)c1ccc2c(c1)C1C=CCC1C(C(=O)O)N2 (configuration not stated),36% (inactive)
11,CC(C)COc1ccc2c(c1)c1c3n2CCNC3CCC1 (configuration not stated),9% (inactive)
12,COC(=O)c1ccc(C2Nc3ccc(/C(C)=N/NC(=O)C(OC)c4ccccc4)cc3C3C=CCC32)cc1 (configuration not stated),22% (inactive)
13,CC(=O)OC1CC(C)(C)N(OC(=O)c2ccc(N)cc2)C(C)(C)C1,30% (inactive)
14,CCc1ccc(Nc2nc(N)nc(CSc3nnnn3-c3ccccc3)n2)cc1,67% (inactive)
15,Oc1ccccc1C1=Nc2ccccc2N=C(c2cccs2)C1,19% (inactive)
16,C=C1C2C[C@H](O)C(C)(C)[C@@]2(O)[C@H](O)C[C@]23C[C@@](C)(O)[C@H](CC[C@H]12)[C@H]3O (some centres not stated),70% (inactive)
17,Cc1nn2cc(-c3ccc(N)cc3)nc2s1,23% (inactive)
18,COc1cc(O)c2c(=O)c3c(OC)c(O)ccc3oc2c1,41% (inactive)
19,COc1cc(-c2nc3ccc4ccccc4c3c3c2CCC3)ccc1O,0% (inactive)

# Same assay, conditions: fluorescent estrogen binding, ligand binding inhibition, at 0.1 µM, stronger effect = higher value
row,SMILES,inhibition
1,COc1ccccc1-c1nnc2sc(-c3cnccn3)nn12,17%
2,CCO/C([O-])=N/c1c[n+](N2CCOCC2)no1,44%
3,CC1Cc2ccccc2N1C(=O)CSc1nnc(-c2ccc(S(=O)(=O)N3CCCC3)cc2)o1 (configuration not stated),19%
4,O=C(NCc1ccco1)c1cc2ccc(O)cc2oc1=O,38%
5,Cc1cc(O)ccc1C1(c2ccc(O)cc2C)OC(=O)c2ccccc21,10%
6,Cc1ccc(C)c(/C(O)=C2/C(=O)C(=O)N(CCN3CCOCC3)C2c2ccco2)c1 (configuration not stated),17%
7,CCc1ccc(-c2nn(-c3ccccc3)cc2CSC(=N)N)cc1,71%
8,COc1ccc(C)cc1-n1nnnc1SCC(=O)NC(=O)NCc1ccco1,12%
9,O=c1c(C(c2ccc(O)cc2)c2c(O)nc3n(c2=O)CCS3)c(O)nc2n1CCS2,7%
10,C/C(N)=C(/C#N)C(=O)CSc1nnc(-c2ccc(OC(F)F)cc2)o1,23%
11,CC1(C)OC(C)(C)/C(=C/Nc2ccc(O)cc2)C1=O,58%
12,COC(=O)c1ccc(C2Nc3ccc(/C(C)=N/NC(=O)C(OC)c4ccccc4)cc3C3C=CCC32)cc1 (configuration not stated),40%
13,CCc1ccc(Nc2nc(N)nc(CSc3nnnn3-c3ccccc3)n2)cc1,8%
14,Oc1ccccc1C1=Nc2ccccc2N=C(c2cccs2)C1,17%
15,C=C1C2C[C@H](O)C(C)(C)[C@@]2(O)[C@H](O)C[C@]23C[C@@](C)(O)[C@H](CC[C@H]12)[C@H]3O (some centres not stated),1%
16,Cc1nn2cc(-c3ccc(N)cc3)nc2s1,15%
17,COc1cc(O)c2c(=O)c3c(OC)c(O)ccc3oc2c1,25%
18,COc1cc(-c2nc3ccc4ccccc4c3c3c2CCC3)ccc1O,59%
